Compound activity (PubChem BioAssay)
This is a sample that favours compounds with a hit; in the whole collection about 27% have one here.
Cav32 inh = Cav3.2 calcium influx blockers – cell-based, Fluo-4 calcium fluorescence, FDSS, MLSMR library, primary screen; hit rate 4% among 100,000; Cav3.2-expressing cells; hits give low values; B-score at 10 µM; AID 449739, 2010;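 active = single-dose well whose peak fluorescence ratio is a statistical outlier from its plate by either plate-standardised score or position-corrected B-score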
Target sequence (O95180 whole entry, looked up): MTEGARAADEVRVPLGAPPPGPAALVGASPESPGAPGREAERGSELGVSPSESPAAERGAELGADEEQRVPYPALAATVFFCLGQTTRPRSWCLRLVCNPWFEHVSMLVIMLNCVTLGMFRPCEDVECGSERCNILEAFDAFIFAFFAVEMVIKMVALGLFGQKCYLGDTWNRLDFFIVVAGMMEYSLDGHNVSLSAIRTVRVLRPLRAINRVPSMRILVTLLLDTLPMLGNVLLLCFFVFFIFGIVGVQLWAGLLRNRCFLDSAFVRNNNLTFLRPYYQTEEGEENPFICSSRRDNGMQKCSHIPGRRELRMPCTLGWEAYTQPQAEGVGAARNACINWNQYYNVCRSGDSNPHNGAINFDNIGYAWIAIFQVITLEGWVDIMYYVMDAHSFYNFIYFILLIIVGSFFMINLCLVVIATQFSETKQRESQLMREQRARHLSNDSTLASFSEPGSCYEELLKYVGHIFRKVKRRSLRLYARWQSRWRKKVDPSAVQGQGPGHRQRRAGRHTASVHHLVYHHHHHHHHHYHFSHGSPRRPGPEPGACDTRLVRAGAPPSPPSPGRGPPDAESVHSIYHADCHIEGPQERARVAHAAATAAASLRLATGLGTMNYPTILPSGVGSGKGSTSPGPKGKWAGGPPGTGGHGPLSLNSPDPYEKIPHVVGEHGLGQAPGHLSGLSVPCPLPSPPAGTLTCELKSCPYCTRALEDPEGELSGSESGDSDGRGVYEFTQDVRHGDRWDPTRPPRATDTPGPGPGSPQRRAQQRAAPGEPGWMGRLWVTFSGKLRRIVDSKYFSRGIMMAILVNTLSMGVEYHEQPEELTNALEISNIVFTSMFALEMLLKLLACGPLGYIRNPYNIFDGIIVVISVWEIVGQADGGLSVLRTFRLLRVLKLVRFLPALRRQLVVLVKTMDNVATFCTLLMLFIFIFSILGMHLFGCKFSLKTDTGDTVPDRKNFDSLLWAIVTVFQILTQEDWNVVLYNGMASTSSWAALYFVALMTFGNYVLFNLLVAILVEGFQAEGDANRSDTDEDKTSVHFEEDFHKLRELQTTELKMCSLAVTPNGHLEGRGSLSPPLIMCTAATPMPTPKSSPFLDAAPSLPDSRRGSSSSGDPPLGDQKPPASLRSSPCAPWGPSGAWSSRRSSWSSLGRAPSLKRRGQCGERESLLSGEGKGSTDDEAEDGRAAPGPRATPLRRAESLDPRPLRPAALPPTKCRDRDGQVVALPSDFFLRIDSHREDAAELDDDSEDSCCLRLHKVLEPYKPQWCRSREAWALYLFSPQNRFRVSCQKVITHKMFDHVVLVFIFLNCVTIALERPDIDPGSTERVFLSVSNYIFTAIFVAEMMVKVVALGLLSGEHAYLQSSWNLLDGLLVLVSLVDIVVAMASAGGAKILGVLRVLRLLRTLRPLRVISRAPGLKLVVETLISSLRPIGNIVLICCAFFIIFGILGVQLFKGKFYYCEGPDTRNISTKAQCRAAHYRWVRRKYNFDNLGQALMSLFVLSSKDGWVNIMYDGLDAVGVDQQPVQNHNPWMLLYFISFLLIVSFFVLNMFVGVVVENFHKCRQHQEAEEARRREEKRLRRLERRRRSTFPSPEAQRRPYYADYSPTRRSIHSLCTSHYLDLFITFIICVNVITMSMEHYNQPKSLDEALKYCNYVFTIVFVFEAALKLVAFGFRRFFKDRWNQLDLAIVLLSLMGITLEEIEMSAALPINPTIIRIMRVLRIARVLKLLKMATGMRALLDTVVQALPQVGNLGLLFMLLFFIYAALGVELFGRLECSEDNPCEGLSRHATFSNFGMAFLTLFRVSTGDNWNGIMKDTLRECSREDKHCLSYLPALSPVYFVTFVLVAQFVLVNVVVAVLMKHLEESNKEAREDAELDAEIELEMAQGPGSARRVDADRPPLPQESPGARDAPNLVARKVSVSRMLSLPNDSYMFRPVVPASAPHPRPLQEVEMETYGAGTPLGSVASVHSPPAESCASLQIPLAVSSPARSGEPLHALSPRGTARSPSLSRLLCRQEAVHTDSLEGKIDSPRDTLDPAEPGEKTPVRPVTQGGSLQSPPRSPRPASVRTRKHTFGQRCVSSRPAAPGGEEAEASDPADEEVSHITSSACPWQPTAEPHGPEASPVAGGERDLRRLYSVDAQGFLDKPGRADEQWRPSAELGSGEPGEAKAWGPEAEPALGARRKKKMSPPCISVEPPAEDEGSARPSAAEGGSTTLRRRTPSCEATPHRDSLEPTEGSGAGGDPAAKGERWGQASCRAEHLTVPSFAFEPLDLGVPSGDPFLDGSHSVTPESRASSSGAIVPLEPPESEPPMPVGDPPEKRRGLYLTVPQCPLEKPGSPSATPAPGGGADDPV
CYP2C9 inhib = blockers of cytochrome P450 2C9 activity – biochemical, luminescence, ADME assay, primary screen; hit rate 20% among 96,000; CYP2C9 Supersomes, luciferin-H conversion; P11712; inhibition, % at 5 µM;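 active = blocking of liver enzyme CYP2C9 beyond about 50% at 5 µM, limit read from the data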
CYP2C9 activ = human CYP2C9 activators, primary screen, biochemical, luminescence. recombinant CYP2C9, luciferin-H conversion; hits give high values; factor 1 = untreated enzyme, 0 = blocked. AID 1024, 2008. hit rate 1.4% among 96,000. activation factor at 5 µM;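 active = activation factor of 2 or more for CYP2C9 at a 5 µM dose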;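 also: 0 = sulfaphenazole-blocked wells and 1 = vehicle-only wells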
CYP2C19 act = human CYP2C19 activators, primary screen, biochemical, luminescence; Cytochrome P450 2C19 (Homo sapiens), P33261; recombinant CYP2C19, luciferin-H EGE luminescence; hits give high values; 0 = fully inhibited enzyme, 1 = untreated enzyme; activation factor at 5 µM; 96,000 tested, under 10 active;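 active = activation factor of at least 2 at 5 µM in the primary screen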;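 also: 0 = wells with 2.5 mM tranylcypromine and 1 = vehicle-only wells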
CYP2C19 inh = blockers of cytochrome P450 2C19 activity – biochemical, luminescence, ADME assay, primary screen; CYP2C19 Supersomes, luciferin-H EGE luminescence, 30 min; inhibition, % at 5 µM; hit rate 21% among 96,000; AID 778, 2007;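 active = CYP2C19 inhibition above a set limit at 5 µM in the primary screen, cut at about 50% in these data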;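 also: plate controls were negative control wells for no effect and 2.5 mM tranylcypromine positive control for full effect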
Numbers without * were called inactive; · = no result given.

SMILES	Cav32 inh	CYP2C9 inhib	CYP2C9 activ	CYP2C19 act	CYP2C19 inh
O=C(Nc1ccc(NC(=O)C2CCCCC2)nc1)c1ccco1	0.3	32	0.7	0.4	61*
CN1CCN(S(=O)(=O)c2ccc3ccccc3c2)CC1	0.51	-146	2.5*	0.9	8
Cc1ccc(CCNC(=O)C2CCCN(c3nc4ccccc4o3)C2)cc1 (configuration not stated)	-1.1	50*	0.5	0.4	61*
Cc1oc(-c2ccccc2F)nc1CS(=O)CC(=O)NCc1ccc2c(c1)OCO2 (configuration not stated)	0.0077	53*	0.5	0.4	62*
Cc1nc2ncnn2c(C)c1CCC(=O)Nc1ccc(S(=O)(=O)N2CCCCCC2)cc1	-0.7	69*	0.3	0.7	27
CCOc1ccccc1N1CCN(Cc2ccc(OC)c(OC)c2)CC1	0.037	-19	1.2	0.9	8
O=C(COc1ccc(Cl)cc1)NC1CCSC1=O (configuration not stated)	-0.4	26	0.7	0.3	65*
O=C(Cn1cnc2c(nnn2Cc2ccc(F)cc2)c1=O)N1CCCc2ccccc21	-0.71	·	·	·	·
CCN(CC)c1ccc(NC(=O)CCCCCN2C(=O)c3ccccc3C2=O)cc1	-1.9	76*	0.2	0.8	19
O=C(CN1CCOCC1)NCCC12CC3CC(CC(C3)C1)C2	-0.28	9	0.9	0.5	54*
O=C(c1cccc(C(=O)N2CCN(Cc3ccccc3)CC2)c1)N1CCN(Cc2ccccc2)CC1	0.81	82*	0.2	0	97*
CSc1ccccc1NC(=O)CN(c1cccc(C)c1)S(C)(=O)=O	-0.0053	53*	0.5	0.5	51*
CCc1ccc(NC(=O)CN(c2cccc(C)c2)S(C)(=O)=O)cc1	-1.9	39	0.6	0.6	42
CCc1ccc(NC(=O)Cn2c(=O)n(CCCC(=O)NCc3ccco3)c(=O)c3ccccc32)cc1	-0.87	28	0.7	0.9	10
COc1ccccc1-n1cnc2cc(C(=O)NC3CCCC3)ccc21	-0.05	·	·	·	·
COc1ccc(OC)c(/C(O)=C/C(=O)C(=O)Nc2cc(C)ccc2OC)c1	-5.6*	8	0.9	0.9	9
COc1ccc(-c2ccc(C3C(C#N)=C(N)Oc4n[nH]c(C)c43)o2)cc1 (configuration not stated)	0.26	32	0.7	0.8	22
CN(C(=O)C1CCCO1)c1nnc(-c2ccncc2)s1 (configuration not stated)	1	14	0.9	0	98*
Cc1cccc(Oc2ccc(N)cc2)c1	·	29	0.7	0.2	84*
CCOC(=O)NCc1ccc(S(=O)(=O)Nc2ccc(C)cc2)cc1	-0.57	·	·	·	·
O=C(Cn1cnc2ccccc2c1=O)N(Cc1ccco1)c1ccc(O)cc1	0.41	34	0.7	0.8	21
Cc1ccc(-c2noc(=O)n2CC(=O)Nc2ccc(S(=O)(=O)NC3CC3)cc2)cc1	-0.67	93*	0.1	0.6	45
CCOC(=O)C1CCCN(CCC(=O)Nc2ccc(C)cc2)C1 (configuration not stated)	0.56	·	·	·	·
O=C(c1cccc(Cl)c1)N1CCN(Cc2ccccc2F)CC1	0.13	79*	0.2	0	97*
COC(=O)c1ccc(COC(=O)C23CC4CC(CC(O)(C4)C2)C3)o1	0.51	24	0.8	0.7	27
SMILES	Cav32 inh	CYP2C9 inhib	CYP2C9 activ	CYP2C19 act	CYP2C19 inh
CN(CC(=O)Nn1cnnc1)S(=O)(=O)c1cc(Cl)ccc1Cl	0.013	87*	0.1	0.2	81*
CC(=O)NC1CC2CCCC(C1)N2CC(=O)N1CCCc2ccccc21 (configuration not stated)	0.39	·	·	·	·
Cc1nc(Oc2ccccc2)c2oc3ccccc3c2n1	0.14	20	0.8	0.4	57*
O=C(NCc1ccncc1)c1cccc(Cn2cc(Br)cn2)c1	0.38	90*	0.1	0.1	88*
CCC(=O)Nc1cccc(NC(=O)CSc2nnc(C(C)C)n2CC)c1	0.12	-1	1	1	4
CS(=O)(=O)N(CC(=O)NCC1CCCO1)c1ccc(F)c(Cl)c1 (configuration not stated)	0.22	4	1	0.4	60*
O=C(NCCSc1ccc(Cl)cc1)c1ccco1	-0.28	51*	0.5	0.2	84*
COc1ccc(C2Nc3ccc4ccccc4c3-c3c2c(=O)oc2ccccc32)cc1 (configuration not stated)	·	83*	0.2	0.9	12
c1cnc(SCCOc2ccc3c(c2)CCC3)nc1	-1.2	23	0.8	0.9	14
COC(=O)CNC(=O)Cn1ccc2ccccc2c1=O	0.98	-11	1.1	1.1	-8
CC1(C)CC(=O)C2=C(C1)N(c1ccc(F)cc1)C(=O)NC2(C(F)(F)F)C(F)(F)F	0.61	1	1	1	0
CC1(C)Cc2c(sc3c2C2=NCCN2C=N3)CS1	-0.21	-3	1	1.2	-16
Cc1ccc(-c2cc(C(=O)N/N=C/c3c(C)nn(C)c3C)c3ccccc3n2)cc1C	0.56	97*	0	0.2	81*
CC(C)NS(=O)(=O)c1ccc(OCC(=O)Nc2ccc3c(c2)OCO3)c(Cl)c1	-1.2	14	0.9	0.9	13
CCCCNc1c2c3c(cccc3n(C)c1=O)C(=O)c1ccccc1-2	-5.2*	·	·	·	·
Cc1nn(Cc2c(Cl)cccc2Cl)c(C)c1NC(=O)/C=C/c1cnn(C)c1C	1.5	19	0.8	1	3
Cc1nnc(SCC(=O)Nc2cc(C(F)(F)F)ccc2N2CCOCC2)o1	1.1	3	1	0.7	26
CCN(CCO)c1ncnc2c1sc1nc(CC(C)C)c3c(c12)CC(C)(C)OC3	-0.71	69*	0.3	0.8	20
O=C(CSc1nnc(-c2ccccc2)o1)N1CCc2ccccc2C1	-0.61	12	0.9	0.9	13
Cc1nn(-c2ccccc2)c(Cl)c1C1C(C#N)=C(N)OC2=C1C(=O)CC(C)(C)C2 (configuration not stated)	-0.1	69*	0.3	0.6	39
Cc1occc1-c1nnc(SCC(=O)Nc2ccccc2)n1CCc1ccccc1	-3.8	85*	0.2	0.1	92*
CCOC(=O)C1=C(CNCc2ccc(C)cc2)NC(=O)NC1c1cc(C)ccc1C (configuration not stated)	-1.5	55*	0.5	0.5	47
CCCN(CCC)S(=O)(=O)c1cc(Br)cc2c1N(C(=O)CC)CC2	-0.22	42	0.6	0.9	9
COc1ccc(CN2CCn3ncc(C(=O)Nc4cc(C)cc(C)c4)c3C2=O)cc1	0.0033	-3	1	0.8	19
